The values below come from PubChem BioAssay AID1347147 (National Center for Advancing Translational Sciences (NCATS), 2019).

Results filed as inconclusive are left out. Where a call stands in place of a potency, no number is given. Calls of active or inactive are those of the source. Calls follow the shape of the dose curve; as a rule, active = well fitted inhibition curve with a large enough effect; inconclusive = small, poorly fitted or top-dose-only effect; inactive = no such curve, though single readings can be large or run the other way.
Potency is read from the fitted curve at half-maximal effect.

Chain of N-terminal Xaa-Pro-Lys N-methyltransferase 1 (Homo sapiens) (Q9BV86 whole entry, looked up): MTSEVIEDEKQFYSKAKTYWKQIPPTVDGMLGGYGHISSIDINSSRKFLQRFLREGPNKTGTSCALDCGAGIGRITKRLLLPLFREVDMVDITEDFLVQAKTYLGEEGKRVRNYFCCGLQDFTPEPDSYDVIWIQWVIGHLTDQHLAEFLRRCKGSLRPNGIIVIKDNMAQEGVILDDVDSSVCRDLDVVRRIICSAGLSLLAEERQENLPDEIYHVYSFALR

The assay addresses N-terminal Xaa-Pro-Lys N-methyltransferase 1 (Homo sapiens) (UniProt Q9BV86). Briefly: qHTS Assay for Inhibitors of N-terminal methyltransferase 1 (NTMT1): MTaseGlo Confirmatory Screen, Round 2. The conditions noted are these: NTMT1 enzyme, MTase-Glo SAH luminescence; series mostly up to 57.4 µM. Summed up:
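NTMT1 (125 nM) with 100 µM SAM was preincubated ~15 min with compound, then 1 µM SPKRIA peptide was added for 30 min at RT. SAH was detected by MTase-Glo luminescence, normalized to no-enzyme and DMSO controls, and fitted to a 4-parameter Hill equation.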
For the compound `CC(C)NC[C@H](O)c1ccc(O)c(O)c1`, the Potency entry is “inactive”. As for `c1ccc(CN2CCC3(CCCc4ccccc43)CC2)cc1`, the entry is “inactive”. `Nc1ncnc2c1ncn2[C@@H]1O[C@H](COP(=O)(O)OP(=O)(O)OC[C@H]2OC(O)[C@H](O)[C@@H]2O)[C@@H](O)[C@H]1O` (stereo partly drawn): the Potency result was “inactive”. To `OC[C@H]1O[C@H](n2cnc3c(N[C@H]4CCC[C@@H]4O)ncnc32)[C@H](O)[C@@H]1O` belongs “inactive”; to `CCCCCCCCCCCCCCCCCC(=O)OC(CC(=O)O)C[N+](C)(C)C` (stereo not drawn), “inactive”; to `O=c1[nH]c(=S)[nH]c(-c2ccccc2)c1Cc1c(O)ccc2ccccc12`, “inactive”.

As for `Cc1cc2nc3c(=O)[nH]c(=O)nc-3n(C[C@H](O)[C@H](O)[C@H](O)COP(=O)(O)OP(=O)(O)OC[C@H]3O[C@@H](n4cnc5c(N)ncnc54)[C@H](O)[C@H]3O)c2cc1C`, the Potency result is “inactive”.

In the case of `C#CCN(C)CCCOc1ccc(Cl)cc1Cl`, the Potency entry was “inactive”. Take `OCC1OC(n2cnc3c(NCc4ccco4)ncnc32)C(O)C1O` (stereo not drawn): the Potency result is “inactive”. As for `Cc1cc2c(cc1Cl)N(C(=O)Nc1ccc(Oc3cccnc3C)nc1)CC2`, the entry is “inactive”; as for `CC(C)NC[C@@H](O)c1ccc(O)c(O)c1`, “inactive”; as for `Oc1ccc(C2CNCc3sccc32)cc1O` (stereo not drawn), “inactive”.

On to `CC(CN1c2ccccc2Sc2ccccc21)N(C)C` (stereo not drawn), for which the Potency entry was “inactive”. To `Oc1cc2c(cc1O)CN(C(=S)NCCc1ccc(Cl)cc1)CCC2` belongs “inactive”; to `O=C(N[C@@H](Cc1ccccc1)C(=O)CCl)OCc1ccccc1`, “inactive”; to `COc1cc2nc(N3CCCN(C)CC3)nc(NC3CCNCC3)c2cc1OC`, “inactive”. Turning to `C=CCN1CCc2c(cc(O)c(O)c2Br)[C@@H](c2ccccc2)C1`, the Potency result was “inactive”.

Regarding `S=C(Nc1ccccc1)Nc1nccs1`, the Potency result was “inactive”. On to `O=[N+]([O-])c1ccc(CNc2nc(NCc3cccc(C(F)(F)F)c3)nc3nc[nH]c23)cc1`, for which the Potency result is “inactive”. For the compound `CSc1ccc2c(c1)N(CCC1CCCCN1C)c1ccccc1S2` (stereo not drawn), the Potency result was “inactive”.

Regarding `N[C@@H](Cc1ccc(O)c(O)c1)C(=O)O`, the Potency result is “inactive”. In the case of `CCNC(=O)[C@H]1O[C@H](n2cnc3c(N)nc(NCCc4ccc(CCC(=O)O)cc4)nc32)[C@@H](O)[C@@H]1O`, the Potency result was “inactive”.

For the compound `CN(C)c1ccc(/C=C2\C(=O)Nc3ccccc32)cc1`, the Potency entry was “inactive”.

For `NCCc1ccc(O)c(O)c1`, the Potency result was “inactive”. As for `COc1cc2nc(N3CCCN(C)CC3)nc(N3CCN(C)CC3)c2cc1OC`, the entry is “inactive”. As for `NC(Cc1c[nH]c2ccc(O)cc12)C(=O)O` (stereo not drawn), the entry is “inactive”. `CN(C)CCCN1c2ccccc2Sc2ccccc21`: the Potency entry is “inactive”. To `OC[C@H]1O[C@@H](n2cnc3cncnc32)[C@H](O)[C@@H]1O` belongs 5.62 µM (active); to `O=c1ccc2ccc(O)c(O)c2o1`, “inactive”; to `CN1Cc2c(N)cccc2C(c2ccccc2)C1` (stereo not drawn), “inactive”. To `Oc1ccccc1O` belongs “inactive”; to `CC(C)NCC(O)c1ccc(O)c(O)c1` (stereo not drawn), “inactive”. To `CNCCc1cnc(CCC(c2ccccc2)c2ccccc2)[nH]1` belongs “inactive”; to `O=C1Cc2c([nH]c3ccc(Br)cc23)-c2ccccc2N1`, “inactive”; to `O=C1c2c(O)cc(O)cc2OC(c2ccc(O)c(O)c2)C1O` (stereo not drawn), “inactive”.

Take `Cc1ccc(S(=O)(=O)/C=C/C#N)cc1`: the Potency entry is “inactive”. To `Nc1ncnc2c1ncn2[C@@H]1O[C@H](CO)[C@@H](O)[C@H]1O` belongs “inactive”; to `CCN1C(=O)C=CC1=O`, “inactive”.
